Source: PubChem BioAssay (National Center for Advancing Translational Sciences (NCATS))
Most compounds without a hit are left out; they make up all but 0.95% or so of the library.
TexasRed autofl – qHTS Assay for Spectroscopic Profiling in Texas Red Spectral Region; Compound fluorescence, Texas Red channel, 547/618 nm; stronger effect = higher value; max dye-equivalent concentration, M; 59,000 tested, 0.06% active; AID 587, 2007; in the data active = max dye-equivalent concentration above about 10 nM; inconclusive = between about 1.1 nM and that limit
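qHTS profiling of intrinsic compound fluorescence; 100 mM Tris pH 8.0; 15 min RT; ex 547 / em 618 nm; response expressed as Texas Red dye-equivalent concentration from six-point plate standard.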
Resorufin autofl – qHTS Assay for Spectroscopic Profiling in Resorufin Spectral Region; 59,000 tested, 0.04% active; AID 588, 2007; Compound fluorescence, resorufin region 547/598 nm, buffer; stronger effect = higher value; max dye-equivalent concentration, M
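Intrinsic fluorescence profiled in the resorufin window (ex 547 nm, em 598 nm) after 15 min at room temperature in pH 8.0 Tris buffer (100 mM); responses normalized against a six-point resorufin standard series as dye-equivalent concentration.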
A488 autofl – qHTS Assay for Spectroscopic Profiling in A488 Spectral Region. max dye equivalency, M. compound autofluorescence, A488 spectral region, dye equivalency; Compound Type: qHTS ECL - MLSMR. 59,000 tested, 0.1% active. AID 591, 2007
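Spectroscopic profiling in the A488 region: compounds in pH 8.0 Tris (100 mM), 15 min RT, CCD imaging with 480 nm excitation and 540 nm emission; responses normalized against A488 dye standards.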
Rhodamine autofl – qHTS Assay for Spectroscopic Profiling in Rhodamine Spectral Region; Rhodamine-region fluorescence, 547/598 nm, Tris buffer; stronger effect = higher value; max dye-equivalent concentration, M; 59,000 tested, 0.05% active; AID 594, 2007; in the data active = max dye-equivalent concentration above about 11 nM; inconclusive = between about 1.1 nM and that limit
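Steps: pin-transfer compounds into pH 8.0 Tris (100 mM), hold 15 min at room temperature, image with a 547/598 nm filter pair, and convert intensities to rhodamine-equivalent concentration using a six-point on-plate rhodamine series.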
A647 autofl – qHTS Assay for Spectroscopic Profiling in A647 Spectral Region. Compound fluorescence, A647 channel (570/671 nm), Tris buffer. max dye-equivalent concentration, M. 59,000 tested, under 10 active. AID 592, 2007;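 also: values scaled relative to a standard on each plate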
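Tris 100 mM pH 8.0; cpd + A647 stds pin-transferred; 15 min RT; CCD imager, ex 570/em 671. Output = A647-equivalent conc. per cpd conc.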
Fluorescein autfl – qHTS Assay for Spectroscopic Profiling in Fluorescein Spectral Region. 59,000 tested, 0.91% active. max fluorescein-equivalent concentration, M. Compound autofluorescence, 480/540 nm, fluorescein-equivalent; stronger effect = higher value. AID 593, 2007; in the data active = max fluorescein-equivalent concentration above about 10 nM; inconclusive = between about 1.1 nM and that limit
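Spectral profiling of library compounds in the fluorescein window (480 nm excitation, 540 nm emission) after 15 min at room temperature in pH 8.0 Tris (100 mM). Values are dye-equivalent concentrations.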
* hit, by the source's call; i = inactive; ? = inconclusive; ! = a repeat was not active. Unless noted, no rule for the calls is given here.

SMILES	TexasRed autofl	Resorufin autofl	A488 autofl	Rhodamine autofl	A647 autofl	Fluorescein autfl
CCC1(c2ccccc2)C(=O)NCNC1=O	i	i	i	i	3.4e-08	1.2e-08M*!
C/C(=C\COc1cc(=O)[nH]c2ccccc12)CC[C@@H](O)C(C)(C)O	i	i	i	i	1e-09	i
COc1ccc(C2C=C(c3ccc(Br)s3)Nc3ncnn32)cc1OC (configuration not stated)	i	i	7.3e-08M*	i	1e-09	1.3e-06M*
N[C@@H]1[C@@H]2[C@@H]3C[C@H]4N(CC[C@@]14C(=O)C(=O)O)CC3=CCO[C@@H]2CC(=O)O	i	i	i	i	2.2e-09	1e-08M*
CCOC(=O)C1CCN(c2nc3ccccc3nc2C(C#N)C(=O)OC(C)COC)CC1 (configuration not stated)	i	i	i	i	1.5e-09	?
CCN(CC)c1ccc2cc(-c3nnc(-c4ccncc4)o3)c(=O)oc2c1	i	i	4.8e-08M*	i	1.2e-08	1e-06M*
C[C@]12C=CC(=O)C=C1CC[C@@H]1[C@H]3C[C@@H](O)[C@](O)(C(=O)CO)[C@]3(C)C[C@H](O)[C@]12F	i	i	i	i	4.7e-08	?
Cc1ccc(C2C(C#N)=C(N)SC(N)=C2C#N)c(C)c1	i	i	i	i	1.9e-08	1e-08M*
CCOC(=O)c1oc2cc(O)ccc2c(=O)c1-c1csc(C)n1	i	i	i	i	1.7e-08	?
CC(C)[C@@H]1O[C@H](/C=C\c2ccccc2)OCC1(C)C	i	i	i	i	3.4e-08	?
CC(=O)Nc1ccc(N=Cc2nc(-c3ccc(C)cc3)oc2O)cc1	i	i	i	i	1e-09	1.6e-08M*
N#CC1=C(N)SC(N)=C(C#N)C1CCc1ccccc1	i	i	i	i	1.2e-08	1.2e-08M*
Cc1cc(=O)oc2c(CN3CCC(C)CC3)c(O)c(Cl)cc12	i	i	i	?	1e-09	1.1e-08M*
COc1ccccc1CN1CC2(CCN(S(C)(=O)=O)CC2)C1	i	i	i	i	2.9e-09	i
O=C(NCc1ccccc1F)C1CCN(C(=O)NCc2ccccc2)CC1	i	i	i	i	1.5e-08	i
COc1cccc2c1C(=O)c1c(O)c3c(c(O)c1C2=O)C[C@](O)(C(C)=O)C[C@H]3O[C@@H]1C[C@H](N)[C@H](O)[C@H](C)O1	5.9e-08M*	4.5e-08M*	?	6e-08M*	7e-09	2e-07M*
COc1ccc(CSc2nnc(C)n2N)cc1	i	i	i	i	2.5e-08	2.3e-08M*
CC(C)(C)c1cc2c(O)c(c1)Cc1cc(C(C)(C)C)cc(c1O)Cc1cc(C(C)(C)C)cc(c1O)Cc1cc(C(C)(C)C)cc(c1O)Cc1cc(C(C)(C)C)cc(c1O)Cc1cc(C(C)(C)C)cc(c1O)Cc1cc(C(C)(C)C)cc(c1O)Cc1cc(C(C)(C)C)cc(c1O)C2	i	i	i	i	3.5e-09	i
COC(=O)N1CCC2(CC1)CN(c1ccccn1)C2	i	i	i	i	2.1e-08	?
CCOC(=O)[C@H](CCc1ccccc1)N[C@@H](C)C(=O)N1[C@H](C(=O)O)C[C@H]2CCC[C@@H]21	i	i	i	i	2.6e-08	1e-08M*
